In PubChem BioAssay (EPA / NIEHS):
Records with an inconclusive call do not appear. Calls of active or inactive are those of the source. Rule for the calls: active = hit-call score of the fitted dose curve at least 0.9, where 1 is the maximum; inconclusive = response in the unintended direction; inactive = score below 0.9.

Experiments:
[1] = target: rat Glutamate, AMPA Site (AMPA), Gria1 (gene 50592) (UniProt P19490); assay: NVS_LGIC_rAMPA: NovaScreen (NVS) Ligand-Gated Ion Channel Assay for rat Glutamate, AMPA Site (AMPA) (AID 2283324)
In short: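 Screening at 25 uM in duplicate preceded concentration series reaching 50 uM for qualifying compounds. Radioligand displacement on rat forebrain membranes, 1 h, filter-based scintillation readout; reduced binding relative to DMSO.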

[2] = target: Small conductance calcium-activated potassium channel protein 1 (Rattus norvegicus) (UniProt P70606); assay: NVS_IC_rKCaCh: NovaScreen (NVS) Ion Channel Assay for rat Potassium Channel, Ca2+ Act., VI (KCaCh) (AID 2283336)
In short: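 Filter-based scintillation counting of radioligand bound to rat forebrain membrane preparations, measured 1 h after compound addition. Primary screen used 25 uM in duplicate, with concentration-response follow-up; signal decrease relative to DMSO marks activity.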

[3] = target: rat Thyrotropin Releasing Hormone Receptor (TRH), Trhr (gene 25570) (UniProt Q01717); assay: NVS_GPCR_rTRH: NovaScreen (NVS) G Protein-Coupled Receptor Assay for rat Thyrotropin Releasing Hormone Receptor (TRH) (AID 2283329);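 note: hit means lower bound tracer signal versus DMSO baseline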
In short: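 Cell-free radioligand binding on rat forebrain membranes; bound tracer measured by filter-based scintillation counting 4 hours after dosing. Loss of signal versus DMSO baseline indicates displacement; primary screen at 25 uM in duplicate, actives then run in concentration series.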

[4] = target: human Peripheral-type Benzodiazepine Receptor (PBR), TSPO (gene 706) (UniProt P30536); assay: NVS_MP_hPBR: NovaScreen (NVS) Membrane Protein Assay for human Peripheral-type Benzodiazepine Receptor (PBR) (AID 2283331);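 note: hits reduce radioligand binding relative to DMSO baseline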
In short: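 Cell-free radioligand displacement, human colonic membranes, 1 h exposure. Filter radiodetection read-out. Single-concentration duplicates (25 uM), then concentration-response for actives; DMSO negative control.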

[5] = target: Voltage-gated inwardly rectifying potassium channel KCNH2 (Homo sapiens) (UniProt Q12809); assay: NVS_IC_hKhERGCh: NovaScreen (NVS) Ion Channel Assay for human Potassium Channel ERG (KhERGCh) (AID 2283333)
In short: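 Membranes from CHO cells expressing human ERG; displacement of radioligand measured by filtration and scintillation after 0.75 h. Single-concentration duplicate screen at 25 uM, then concentration-response for actives; DMSO baseline.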

[6] = target: bovine Estrogen Receptor (ER), ESR1 (gene 407238) (UniProt P49884); assay: NVS_NR_bER: NovaScreen (NVS) Nuclear Receptor Binding Assay for bovine Estrogen Receptor (ER) (AID 2283345);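 note: actives lower the bound radioligand count which means they displace the ER ligand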
In short: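 Cell-free radioligand binding with receptor from bovine uterine membranes, read by scintillation counting 18 h after dosing. Loss of specific binding was scored against DMSO; primary screen at 25 uM in duplicate, actives then run as concentration series.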

[7] = target: Estrogen receptor (Homo sapiens) (UniProt P03372); assay: NVS_NR_hER: NovaScreen (NVS) Nuclear Receptor Binding Assay for human Estrogen Receptor (ER) (AID 2283348)
In short: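 MCF7-derived receptor extract, radiolabelled ligand, competitive displacement. Read: scintillation counts at 18 h. DMSO = negative control/baseline. Primary 25 uM duplicate; follow-up concentration–response.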

[8] = target: rat Glutamate, NMDA Agonist Site (GluNMDA), Grin1 (gene 24408) (UniProt P35439); assay: NVS_LGIC_rGluNMDA_Agonist: NovaScreen (NVS) Ligand-Gated Ion Channel Assay for rat Glutamate, NMDA Agonist Site (GluNMDA) (AID 2283327)
In short: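 Radioligand displacement at the agonist site on rat forebrain membrane preparations, read by filter scintillation after 1 h. Chemicals were first run at 25 uM in duplicate; those passing threshold were titrated to a 50 uM maximum.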

[9] = target: rat Glutamate, MK-801 Agonist Site (GluNMDA_MK801), Grin1 (gene 24408) (UniProt P35439); assay: NVS_LGIC_rGluNMDA_MK801_Agonist: NovaScreen (NVS) Ligand-Gated Ion Channel Assay for rat Glutamate, MK-801 Agonist Site (GluNMDA_MK801) (AID 2283340)
In short: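 Rat forebrain membrane preparation; MK-801-site radioligand binding read by filtration and scintillation after 1.5 h. Single-point 25 uM duplicate screen, followed by singleton concentration series to 50 uM max; DMSO baseline.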

[10] = target: rat Peripheral-type Benzodiazepine Receptor (PBR), Tspo (gene 24230) (UniProt P16257); assay: NVS_MP_rPBR: NovaScreen (NVS) Membrane Protein Assay for rat Peripheral-type Benzodiazepine Receptor (PBR) (AID 2283335)
In short: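 Single-concentration duplicate screening at 25 uM preceded concentration-series retesting of actives. Binding of a specific radioligand to rat kidney membrane PBR was read by filtration radiodetection after 1 h, with plate-wise positive and negative controls.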

[11] = target: rat Glycine Receptor, Strychnine-sensitive (GlyRStrySens), Glra1 (gene 25674) (UniProt P07727); assay: NVS_LGIC_rGlyRStrySens: NovaScreen (NVS) Ligand-Gated Ion Channel Assay for rat Glycine Receptor, Strychnine-sensitive (GlyRStrySens) (AID 2283341)
In short: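 Radioligand displacement on rat spinal cord membranes, 1 hr, filter scintillation read-out. Single-concentration duplicate screen at 25 uM; chemicals meeting threshold (e.g., 30% inhibition) rerun in concentration-response up to 50 uM. Loss of binding fitted versus DMSO.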

[12] = target: human Androgen Receptor (AR), AR (gene 367) (UniProt P10275); assay: NVS_NR_hAR: NovaScreen (NVS) Nuclear Receptor Binding Assay for human Androgen Receptor (AR) (AID 2283332)
In short: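 LnCAP cell-free extract; radioligand displacement read by scintillation counting after 20 h. Primary screen single concentration 25 uM in duplicate, actives then run as concentration series; loss-of-signal fitted relative to DMSO baseline.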

[13] = target: chimpanzee Androgen Receptor (AR), AR (gene 747460) (UniProt O97775); assay: NVS_NR_cAR: NovaScreen (NVS) Nuclear Receptor Binding Assay for chimpanzee Androgen Receptor (AR) (AID 2283346);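 note: radioligand displacement from AR measured by scintillation counting in a cell-free assay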
In short: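 Radioligand binding to chimpanzee AR expressed in Sf9/Sf21 cells, cell-free, measured 72 h after dosing by lysate-based scintillation counting. Loss of signal vs DMSO; initial duplicate screen at 25 uM, actives retested in concentration series.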

[14] = target: human Serotonin, 5-Hydroxytryptamine Receptor 3 (5HT3), HTR3A (gene 3359) (UniProt P46098); assay: NVS_LGIC_h5HT3: NovaScreen (NVS) Ligand-Gated Ion Channel Assay for human Serotonin, 5-Hydroxytryptamine Receptor 3 (5HT3) (AID 2283325)
In short: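 Initially tested at 25 uM in duplicate, then up to 50 uM in concentration-response for actives, compounds competed with a radioligand for HEK293-derived human 5-HT3 receptor. Bound counts were measured by filtration and scintillation at 1 h; loss of signal versus DMSO.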

[15] = target: rat Gamma-Aminobutyric Acid Type A Receptor, Non-Selective (GABAR-NonSelective), Gabra1 (gene 29705) (UniProt P62813); assay: NVS_LGIC_rGABAR_NonSelective: NovaScreen (NVS) Ligand-Gated Ion Channel Assay for rat Gamma-Aminobutyric Acid Type A Receptor, Non-Selective (GABAR-NonSelective) (AID 2283326)
In short: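 Compounds were first screened in duplicate at 25 uM, with actives run as singleton concentration series (max 50 uM). Binding of a radioligand to rat whole-brain GABA-A preparation was measured by filtration and scintillation counting after 1 h, DMSO baseline.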

[16] = NVS_IC_rCaBTZCHL: NovaScreen (NVS) Ion Channel Assay for Calcium Channel, Type L, Benzothiazepine Site (CaBTZCHL) (AID 2283337)
In short: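 Benzothiazepine-site binding was assessed in a tissue-derived, cell-free rat cortical membrane system. After 1.5 h exposure, radioactivity retained on filters was quantified by scintillation; positive and negative controls accompanied every plate.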

[17] = target: bovine Gamma-Aminobutyric Acid Type A Receptor Agonist (GABAR Agonist), GABRA1 (gene 780973) (UniProt P08219); assay: NVS_LGIC_bGABAR_Agonist: NovaScreen (NVS) Ligand-Gated Ion Channel Assay for bovine Gamma-Aminobutyric Acid Type A Receptor Agonist (GABAR Agonist) (AID 2283338)
In short: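 Radioligand binding to bovine cerebellar membranes in agonist format, read by filter-based scintillation counting after 1 h. Primary screen in duplicate at 25 uM, with actives followed in concentration series. Gain of signal versus DMSO.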

[18] = target: human Constitutive Androstane Receptor (CAR), NR1I3 (gene 9970) (UniProt Q14994); assay: NVS_NR_hCAR_Antagonist: NovaScreen (NVS) Nuclear Receptor Binding Assay for human Constitutive Androstane Receptor Antagonism (CAR) (AID 2283344)
In short: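 Single 25 uM duplicate primary screen, with concentration-series follow-up on actives. Cell-free binding format run in antagonist mode, TR-FRET signal taken 1 h post-dose; activity is signal loss relative to DMSO.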

human Peripheral-type Benzodiazepine Receptor (PBR), TSPO (gene 706), sequence (P30536 whole entry, looked up): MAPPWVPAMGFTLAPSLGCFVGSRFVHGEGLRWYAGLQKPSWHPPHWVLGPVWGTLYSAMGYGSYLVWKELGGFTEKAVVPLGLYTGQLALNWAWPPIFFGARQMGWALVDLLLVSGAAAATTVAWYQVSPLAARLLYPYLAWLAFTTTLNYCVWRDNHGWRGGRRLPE
Voltage-gated inwardly rectifying potassium channel KCNH2 (Homo sapiens), sequence (Q12809 whole entry, looked up): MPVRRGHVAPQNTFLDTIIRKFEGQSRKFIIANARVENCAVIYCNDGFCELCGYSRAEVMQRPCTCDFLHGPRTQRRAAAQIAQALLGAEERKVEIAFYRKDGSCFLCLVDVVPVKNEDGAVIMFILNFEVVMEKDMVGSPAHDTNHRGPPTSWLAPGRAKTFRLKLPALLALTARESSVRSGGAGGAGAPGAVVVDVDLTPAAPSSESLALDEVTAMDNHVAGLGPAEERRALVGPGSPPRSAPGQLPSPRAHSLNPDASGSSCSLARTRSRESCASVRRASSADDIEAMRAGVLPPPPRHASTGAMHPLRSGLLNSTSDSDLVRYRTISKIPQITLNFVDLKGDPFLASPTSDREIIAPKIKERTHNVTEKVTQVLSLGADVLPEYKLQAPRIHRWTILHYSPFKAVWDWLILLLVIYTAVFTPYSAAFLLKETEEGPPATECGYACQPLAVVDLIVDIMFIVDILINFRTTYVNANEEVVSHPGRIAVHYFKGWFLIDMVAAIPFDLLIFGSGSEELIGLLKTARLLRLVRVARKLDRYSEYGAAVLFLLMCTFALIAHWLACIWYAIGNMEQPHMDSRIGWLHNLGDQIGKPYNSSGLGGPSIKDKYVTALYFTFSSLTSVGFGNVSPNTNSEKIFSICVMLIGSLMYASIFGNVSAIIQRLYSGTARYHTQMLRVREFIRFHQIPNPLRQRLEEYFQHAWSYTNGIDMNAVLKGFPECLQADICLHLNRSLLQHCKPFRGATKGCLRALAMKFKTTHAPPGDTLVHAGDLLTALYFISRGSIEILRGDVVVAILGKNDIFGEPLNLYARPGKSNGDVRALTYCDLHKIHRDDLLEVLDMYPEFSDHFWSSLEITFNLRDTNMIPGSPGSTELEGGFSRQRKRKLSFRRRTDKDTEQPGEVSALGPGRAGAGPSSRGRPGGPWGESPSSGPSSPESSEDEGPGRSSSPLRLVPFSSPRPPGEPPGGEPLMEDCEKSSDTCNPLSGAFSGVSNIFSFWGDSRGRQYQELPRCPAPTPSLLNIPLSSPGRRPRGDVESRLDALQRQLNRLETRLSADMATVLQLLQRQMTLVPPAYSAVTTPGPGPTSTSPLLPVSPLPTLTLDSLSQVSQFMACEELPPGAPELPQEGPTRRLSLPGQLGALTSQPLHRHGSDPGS
bovine Estrogen Receptor (ER), ESR1 (gene 407238), sequence (P49884 whole entry, looked up): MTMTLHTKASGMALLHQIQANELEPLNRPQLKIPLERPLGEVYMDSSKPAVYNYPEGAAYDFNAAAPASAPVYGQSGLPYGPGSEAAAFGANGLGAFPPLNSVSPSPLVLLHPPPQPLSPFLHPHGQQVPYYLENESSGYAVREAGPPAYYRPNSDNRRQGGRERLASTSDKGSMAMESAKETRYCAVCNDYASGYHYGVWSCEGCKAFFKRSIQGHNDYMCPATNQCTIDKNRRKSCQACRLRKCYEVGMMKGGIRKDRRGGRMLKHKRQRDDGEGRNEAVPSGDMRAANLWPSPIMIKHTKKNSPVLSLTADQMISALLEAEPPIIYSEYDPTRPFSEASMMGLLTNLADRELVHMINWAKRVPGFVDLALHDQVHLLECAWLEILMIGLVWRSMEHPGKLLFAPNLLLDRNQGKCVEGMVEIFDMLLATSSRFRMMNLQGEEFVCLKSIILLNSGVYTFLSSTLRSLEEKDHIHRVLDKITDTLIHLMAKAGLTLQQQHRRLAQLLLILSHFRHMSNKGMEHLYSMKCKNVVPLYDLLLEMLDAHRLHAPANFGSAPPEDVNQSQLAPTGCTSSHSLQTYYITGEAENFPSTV
rat Thyrotropin Releasing Hormone Receptor (TRH), Trhr (gene 25570), sequence (Q01717 whole entry, looked up): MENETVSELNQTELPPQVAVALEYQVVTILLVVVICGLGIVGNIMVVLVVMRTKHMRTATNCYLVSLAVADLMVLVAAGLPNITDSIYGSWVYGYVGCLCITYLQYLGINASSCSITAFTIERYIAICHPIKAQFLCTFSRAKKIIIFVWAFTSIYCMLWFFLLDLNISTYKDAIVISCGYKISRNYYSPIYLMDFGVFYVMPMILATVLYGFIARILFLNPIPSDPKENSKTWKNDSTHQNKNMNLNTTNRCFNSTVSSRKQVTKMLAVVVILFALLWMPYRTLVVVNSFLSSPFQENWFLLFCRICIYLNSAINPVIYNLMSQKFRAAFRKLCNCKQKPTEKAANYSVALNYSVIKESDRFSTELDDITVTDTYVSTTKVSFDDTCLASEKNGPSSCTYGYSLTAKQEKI
rat Gamma-Aminobutyric Acid Type A Receptor, Non-Selective (GABAR-NonSelective), Gabra1 (gene 29705), sequence (P62813 whole entry, looked up): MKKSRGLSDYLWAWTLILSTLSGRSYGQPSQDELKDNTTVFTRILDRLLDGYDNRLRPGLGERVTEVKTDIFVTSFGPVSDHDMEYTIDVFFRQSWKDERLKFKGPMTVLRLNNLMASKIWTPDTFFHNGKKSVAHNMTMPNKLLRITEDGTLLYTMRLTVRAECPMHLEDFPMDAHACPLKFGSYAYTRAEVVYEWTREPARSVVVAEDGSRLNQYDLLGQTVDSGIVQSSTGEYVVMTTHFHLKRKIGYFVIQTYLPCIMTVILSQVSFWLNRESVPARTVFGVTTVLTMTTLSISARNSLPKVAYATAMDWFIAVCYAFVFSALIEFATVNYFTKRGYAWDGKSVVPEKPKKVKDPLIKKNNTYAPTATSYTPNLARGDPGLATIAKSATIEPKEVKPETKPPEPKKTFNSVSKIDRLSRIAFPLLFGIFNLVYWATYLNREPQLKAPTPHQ
rat Glycine Receptor, Strychnine-sensitive (GlyRStrySens), Glra1 (gene 25674), sequence (P07727 whole entry, looked up): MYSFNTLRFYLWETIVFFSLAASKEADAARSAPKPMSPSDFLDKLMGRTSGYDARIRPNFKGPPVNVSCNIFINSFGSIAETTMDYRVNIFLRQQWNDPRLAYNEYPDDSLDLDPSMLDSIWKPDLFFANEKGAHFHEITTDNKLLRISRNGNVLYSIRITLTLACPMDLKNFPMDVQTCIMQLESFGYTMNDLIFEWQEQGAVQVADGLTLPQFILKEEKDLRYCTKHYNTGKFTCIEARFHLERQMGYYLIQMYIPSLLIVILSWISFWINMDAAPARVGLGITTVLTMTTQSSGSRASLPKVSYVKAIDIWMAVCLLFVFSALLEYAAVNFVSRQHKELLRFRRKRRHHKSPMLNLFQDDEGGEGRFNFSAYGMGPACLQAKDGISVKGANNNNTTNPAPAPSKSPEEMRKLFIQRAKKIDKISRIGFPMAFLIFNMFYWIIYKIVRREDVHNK
Small conductance calcium-activated potassium channel protein 1 (Rattus norvegicus), sequence (P70606 whole entry, looked up): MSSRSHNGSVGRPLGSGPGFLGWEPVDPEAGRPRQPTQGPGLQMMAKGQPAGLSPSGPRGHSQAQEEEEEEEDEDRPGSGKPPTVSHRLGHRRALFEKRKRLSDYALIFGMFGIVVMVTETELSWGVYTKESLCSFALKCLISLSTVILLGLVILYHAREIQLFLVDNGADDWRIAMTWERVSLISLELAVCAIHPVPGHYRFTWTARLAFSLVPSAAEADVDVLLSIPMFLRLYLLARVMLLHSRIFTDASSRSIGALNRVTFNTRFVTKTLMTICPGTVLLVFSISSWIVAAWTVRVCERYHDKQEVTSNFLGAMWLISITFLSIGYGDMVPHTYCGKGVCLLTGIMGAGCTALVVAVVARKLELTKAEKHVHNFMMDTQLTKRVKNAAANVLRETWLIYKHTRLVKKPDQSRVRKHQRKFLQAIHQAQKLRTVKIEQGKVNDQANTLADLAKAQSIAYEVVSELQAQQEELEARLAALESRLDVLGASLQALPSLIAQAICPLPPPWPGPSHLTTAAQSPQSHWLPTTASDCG
rat Peripheral-type Benzodiazepine Receptor (PBR), Tspo (gene 24230), sequence (P16257 whole entry, looked up): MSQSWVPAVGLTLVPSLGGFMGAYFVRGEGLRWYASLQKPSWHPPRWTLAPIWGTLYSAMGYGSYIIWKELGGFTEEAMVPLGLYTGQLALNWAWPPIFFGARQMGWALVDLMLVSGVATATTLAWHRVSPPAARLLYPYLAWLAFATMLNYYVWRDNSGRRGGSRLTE
Estrogen receptor (Homo sapiens), sequence (P03372 whole entry, looked up): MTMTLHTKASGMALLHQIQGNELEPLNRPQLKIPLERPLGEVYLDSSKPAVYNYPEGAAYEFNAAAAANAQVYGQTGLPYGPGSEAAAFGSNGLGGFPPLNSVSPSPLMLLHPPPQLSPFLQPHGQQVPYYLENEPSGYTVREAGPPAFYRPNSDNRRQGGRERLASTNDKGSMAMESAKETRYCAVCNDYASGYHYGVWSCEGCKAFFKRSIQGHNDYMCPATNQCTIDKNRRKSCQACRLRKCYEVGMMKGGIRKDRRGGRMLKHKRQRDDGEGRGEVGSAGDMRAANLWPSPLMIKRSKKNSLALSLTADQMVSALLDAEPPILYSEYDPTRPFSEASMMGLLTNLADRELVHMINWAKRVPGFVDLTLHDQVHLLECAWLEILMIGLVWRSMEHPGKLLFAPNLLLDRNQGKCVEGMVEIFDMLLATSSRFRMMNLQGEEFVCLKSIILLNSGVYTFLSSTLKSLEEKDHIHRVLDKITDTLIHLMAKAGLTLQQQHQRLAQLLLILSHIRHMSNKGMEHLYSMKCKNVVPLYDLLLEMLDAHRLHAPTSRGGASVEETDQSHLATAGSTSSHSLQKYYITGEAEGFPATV
human Constitutive Androstane Receptor (CAR), NR1I3 (gene 9970), sequence (Q14994 whole entry, looked up): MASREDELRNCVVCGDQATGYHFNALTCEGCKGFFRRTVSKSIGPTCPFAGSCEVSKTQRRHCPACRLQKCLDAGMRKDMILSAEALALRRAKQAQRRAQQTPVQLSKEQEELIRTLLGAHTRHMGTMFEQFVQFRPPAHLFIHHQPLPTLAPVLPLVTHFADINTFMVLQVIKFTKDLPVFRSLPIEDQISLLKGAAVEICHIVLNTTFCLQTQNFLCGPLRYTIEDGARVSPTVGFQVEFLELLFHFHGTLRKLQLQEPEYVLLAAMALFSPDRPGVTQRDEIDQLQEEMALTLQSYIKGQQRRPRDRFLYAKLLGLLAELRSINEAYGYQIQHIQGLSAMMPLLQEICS

**Q.** With O=C(O)CC(O)C(=O)O (stereo unspecified) as the compound, how does the outcome [1] read?
**A.** inactive

**Q.** And the outcome [2]?
**A.** inactive

**Q.** For CCOC(=O)CC(CC(=O)OCC)(OC(C)=O)C(=O)OCC, which outcome [3] is on record?
**A.** inactive

**Q.** For Nc1ccc(Nc2ccccc2)cc1, which AC50 [4] is on record?
**A.** 11.2 µM (active)

**Q.** And the outcome [5]?
**A.** inactive

**Q.** And the outcome [6]?
**A.** inactive

**Q.** And the outcome [7]?
**A.** inactive

**Q.** For Fc1ccccc1[C@@H](F)COC1CCC(Nc2ncnc3[nH]ncc23)CC1 (stereo partly specified), which AC50 [8] is on record?
**A.** 0.616 µM (active)

**Q.** And the outcome [9]?
**A.** inactive

**Q.** For COc1ccc(-n2nc(C(F)F)cc2-c2ccc(S(C)=O)cc2)cc1 (stereo unspecified), which outcome [8] is on record?
**A.** inactive

**Q.** What about the outcome [3] of the same compound?
**A.** inactive

**Q.** And the AC50 [10]?
**A.** 14.7 µM (active)

**Q.** What about the outcome [11] of the same compound?
**A.** inactive

**Q.** Which results are given for O=C(O)c1cccc(N(Cc2cccnc2)c2ccc(OC(F)F)c(OC(F)F)c2)c1?
**A.** outcome [4]: inactive; AC50 [12]: 0.0186 µM (active); AC50 [13]: 2.81 µM (active)

**Q.** Which outcome [14] does the source give for COc1cccc(-c2ccc(/C=C\CN3CCCCCC3)cc2Cl)c1 here?
**A.** inactive

**Q.** And the outcome [15]?
**A.** inactive

**Q.** And the AC50 [4]?
**A.** 7.83 µM (active)

**Q.** And the AC50 [5]?
**A.** 5.95 µM (active)

**Q.** What about the AC50 [10] of the same compound?
**A.** 8.04 µM (active)

**Q.** And the outcome [2]?
**A.** inactive

**Q.** And the AC50 [16]?
**A.** 0.665 µM (active)

**Q.** What about the AC50 [17] of the same compound?
**A.** 10.5 µM (active)

**Q.** And the outcome [11]?
**A.** inactive

**Q.** And the outcome [18]?
**A.** inactive

**Q.** And the outcome [6]?
**A.** inactive

**Q.** What about the outcome [7] of the same compound?
**A.** inactive

**Q.** With CCOC(=O)c1ccc(C2CCC(NC[C@H](O)COc3ccc(O)c(NS(C)(=O)=O)c3)CC2)cc1 (stereo partly specified) as the compound, how does the AC50 [15] read?
**A.** 4.64 µM (active)

**Q.** And the AC50 [5]?
**A.** 10.1 µM (active)

**Q.** What about the AC50 [16] of the same compound?
**A.** 7.7 µM (active)
